Reference: a collection of fitness landscapes (doi:10.1016/j.celrep.2020.107928)
The full ranking holds about 81,000 sequences; the median of “one-hybrid fitness for binding NBS DNA” is about -0.1, and the highest 2% start at about 0.36. Many of the other results were omitted from the sample, so the highest values are more common in it than they were.

B1: Caulobacter ParB omega fusion; a variant is named by its letters at X, in order, B8GW30 (parent)
chain: MESVVVGEPGMSEGRRGLGRGLSALLGEVDAAPAQAPGEQLGGSREAPIEILQRNPDQPRRTFREEDLEDLSNSIREKGVLQPILVRPSPDTAGEYQIVAGERAWRAAQRAGLKTVPIMVRELDDLAVLEIGIIENVQRADLNVLEEALSYKVLMEKFERTQENIAQTIGKSXSHVANXMRLLXLPDEVQSYLVSGELTAXHARAIAAAADPVALAKQIIEGGLSVRETEALARKAPNLSAGKSKGGRPPRVKDTDTQALESDLSSVLGLDVSIDHRGSTGTLTITYATLEQLDDLCNRLTRGI

Variants of: B1
Experiment: one-hybrid fitness for binding NBS DNA (the Noc-binding site; scaled: cognate 1, non-cognate 0); higher = stronger binding
Conditions: with NBS DNA site
Summary of the method: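 Fitness here means the log change in variant-to-wild-type read ratio between plasmids sequenced before and after selection. That scale was set so cognate equals 1 and non-cognate equals 0. The selection was a bacterial one-hybrid screen of Caulobacter ParB libraries, four specificity codons randomised, in E. coli USO carrying a HIS3 reporter with the site 19 bp from the promoter, grown 48 hours at 37°C on M9-minus-histidine with 0.1 mM IPTG and 5 mM 3-AT.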

Variant | one-hybrid fitness for binding NBS DNA
KDMM | ≤ 0.2
CVAL | ≤ 0.2
PSKH | ≤ 0.2
NIHC | ≤ 0.2
ILDT | ≤ 0.2
GHDG | ≤ 0.2
QTVS | 0.406
QTVD | ≤ 0.2
QTKS | 0.783
DTKS | ≤ 0.2
QPKD | ≤ 0.2
QTVH | 0.247
NTKS | ≤ 0.2
QTKH | 0.744
NTKH | ≤ 0.2
QTKD | 0.398
LKPK | ≤ 0.2
HFKG | ≤ 0.2
MFQS | ≤ 0.2
CVRD | ≤ 0.2
CFTS | ≤ 0.2
THAL | ≤ 0.2
VGWS | ≤ 0.2
YYSE | ≤ 0.2
CALW | ≤ 0.2

Variant | one-hybrid fitness for binding NBS DNA
QTKP | 0.41
QTKN | 0.56
QCKP | 0.332
QTVP | ≤ 0.2
QTVN | ≤ 0.2
MGCR | ≤ 0.2
YYNE | ≤ 0.2
KRKG | 0.234
SVHI | ≤ 0.2
PNPM | ≤ 0.2
QLHD | ≤ 0.2
QHHH | 0.214
QMHD | ≤ 0.2
QHHD | ≤ 0.2
QAHH | ≤ 0.2
QLHN | ≤ 0.2
QHHS | 0.386
QLHS | 0.373
QMHS | 0.451
QAHS | 0.398
QAHN | ≤ 0.2
QMHH | 0.221
HRHV | ≤ 0.2
IEST | ≤ 0.2
VWYL | ≤ 0.2

Variant | one-hybrid fitness for binding NBS DNA
EEFL | ≤ 0.2
ILLI | ≤ 0.2
QSHH | ≤ 0.2
QIHS | 0.281
QCHS | 0.502
QSHN | ≤ 0.2
QPHS | ≤ 0.2
QSHS | 0.381
CANC | ≤ 0.2
RDTV | ≤ 0.2
RRTH | 0.509
RRTD | ≤ 0.2
RCTY | ≤ 0.2
RCTH | 0.237
RRTN | 0.339
RRTS | 0.661
RRTP | ≤ 0.2
RSTY | ≤ 0.2
RRTY | 0.378
SLHR | ≤ 0.2
ENTM | ≤ 0.2
LGQD | ≤ 0.2
KSNT | ≤ 0.2
PNLF | ≤ 0.2
YVMG | ≤ 0.2

Variant | one-hybrid fitness for binding NBS DNA
DWYR | ≤ 0.2
LYTY | ≤ 0.2
QAAG | ≤ 0.2
APTR | ≤ 0.2
RCHH | 0.219
PNAR | ≤ 0.2
IYLD | ≤ 0.2
QCCM | ≤ 0.2
QRCF | 0.275
QRCC | 0.389
QRCE | 0.223
QSCM | ≤ 0.2
QRCH | 0.52
QRCG | 0.343
QRCN | 0.397
QCCN | ≤ 0.2
QCCC | ≤ 0.2
QSCC | ≤ 0.2
QRCM | 0.397
LFGC | ≤ 0.2
DFND | ≤ 0.2
HHDK | ≤ 0.2
NKRM | ≤ 0.2
EPHG | ≤ 0.2
TMRV | ≤ 0.2

Variant | one-hybrid fitness for binding NBS DNA
KINT | ≤ 0.2
AVTK | ≤ 0.2
QSFM | ≤ 0.2
YMRR | ≤ 0.2
QGHN | ≤ 0.2
AHIF | ≤ 0.2
DQPR | ≤ 0.2
VTFK | ≤ 0.2
PKYY | ≤ 0.2
QRCQ | 0.382
QSCQ | ≤ 0.2
QRCP | 0.249
QRCS | 0.693
QRCD | 0.237
ALAT | ≤ 0.2
THPT | ≤ 0.2
QRPI | ≤ 0.2
QTVI | ≤ 0.2
QCKI | 0.405
QRKI | 0.52
QTKI | 0.468
QSKI | 0.314
QPKI | ≤ 0.2
QRVI | ≤ 0.2
QTFI | ≤ 0.2

Variant | one-hybrid fitness for binding NBS DNA
KYRQ | ≤ 0.2
YRRY | ≤ 0.2
PRVL | ≤ 0.2
QQIK | ≤ 0.2
NLQI | ≤ 0.2
TNPS | ≤ 0.2
EPGN | ≤ 0.2
FANT | ≤ 0.2
SSVH | ≤ 0.2
PPVW | ≤ 0.2
SDIF | ≤ 0.2
IYDC | ≤ 0.2
RRHM | 0.294
RRGT | 0.732
RCET | ≤ 0.2
RRWT | 0.824
RRWM | 0.23
RRGY | 0.36
RRHG | 0.362
RRET | 0.698
RRHT | 0.755
RRGK | 0.215
RPET | ≤ 0.2
DEAY | ≤ 0.2
MGSC | ≤ 0.2

Variant | one-hybrid fitness for binding NBS DNA
KCYS | ≤ 0.2
CWHL | ≤ 0.2
DVFL | ≤ 0.2
TRWG | ≤ 0.2
YWSC | ≤ 0.2
RRQM | 0.273
RRLT | 0.761
RRRT | 0.786
RGRT | ≤ 0.2
DRRT | ≤ 0.2
RRLM | 0.228
RRYT | 0.769
RRQQ | 0.268
RRQT | 0.752
RFLT | ≤ 0.2
TAWR | ≤ 0.2
RMPQ | ≤ 0.2
CKWG | ≤ 0.2
MIPG | ≤ 0.2
HFNT | ≤ 0.2
GLSP | ≤ 0.2
RFCT | ≤ 0.2
RRDT | 0.755
RPDT | ≤ 0.2
RRNQ | 0.313

Variant | one-hybrid fitness for binding NBS DNA
RRNT | 0.785
RACT | 0.334
RRST | 0.776
RRSQ | 0.284
RRNK | 0.274
RRCT | 0.77
RRSC | 0.291
KAAL | ≤ 0.2
VLTL | ≤ 0.2
LFQI | ≤ 0.2
MRVN | ≤ 0.2
PPII | ≤ 0.2
YTPG | ≤ 0.2
RTHD | ≤ 0.2
RTDS | 0.219
RTSS | 0.475
RTLS | 0.381
RTLN | ≤ 0.2
RTSN | ≤ 0.2
RTHS | 0.54
RTND | ≤ 0.2
RTHH | 0.262
RTLD | ≤ 0.2
RTNS | 0.534
RTSD | ≤ 0.2
